# Hits are enriched below; roughly 2.7% of the tested compounds scored in any of these assays.
# TGFb inhibitor: qHTS for Inhibitors of TGF-b | Potency, µM (top dose mostly 46.1 µM), hits mostly inhibitors | HepG2 CAGA-GFP TGF-b/SMAD3 reporter, GFP fluorescence, 18 h; TGF-beta stimulated, 500 pg/mL final | actives 1.2% (n = 410,000) | AID 588855, 2011; further: nearly all actives have a fitted effect of over 65% in size
#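 TGF-beta reporter screen: HEPG2 CAGA-GFP, 1% FBS, 500 pg/mL TGF-beta final, 18 h; per-cell GFP summed per well; curves fitted and categorized by class.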
# S2 tox: Viability Counterscreen for Primary qHTS for Inhibitors of ATXN expression; actives 0.49% (n = 400,000); S2 cells (HEK-293 line with an ATXN2-luciferase reporter) viability, CellTiter-Fluor protease fluorescence, 24 h; AID 651635, 2014; Potency, µM (titrated, usually from 56.7 µM), usual class: cytotoxic; further: nearly all actives have a fitted effect of over 40% in size
# ALOX12 inh: Primary qHTS assay for inhibitors of human arachidonate 12S-lipoxygenase (ALOX12): Round 2; Potency, µM (highest dose often 108 µM), usual class: inhibitors; Polyunsaturated fatty acid lipoxygenase ALOX12 (Homo sapiens), P18054; purified 12hLO, xylenol orange hydroperoxide absorbance; actives 1.1% (n = 580,000)
# Target sequence (P18054 whole entry, looked up): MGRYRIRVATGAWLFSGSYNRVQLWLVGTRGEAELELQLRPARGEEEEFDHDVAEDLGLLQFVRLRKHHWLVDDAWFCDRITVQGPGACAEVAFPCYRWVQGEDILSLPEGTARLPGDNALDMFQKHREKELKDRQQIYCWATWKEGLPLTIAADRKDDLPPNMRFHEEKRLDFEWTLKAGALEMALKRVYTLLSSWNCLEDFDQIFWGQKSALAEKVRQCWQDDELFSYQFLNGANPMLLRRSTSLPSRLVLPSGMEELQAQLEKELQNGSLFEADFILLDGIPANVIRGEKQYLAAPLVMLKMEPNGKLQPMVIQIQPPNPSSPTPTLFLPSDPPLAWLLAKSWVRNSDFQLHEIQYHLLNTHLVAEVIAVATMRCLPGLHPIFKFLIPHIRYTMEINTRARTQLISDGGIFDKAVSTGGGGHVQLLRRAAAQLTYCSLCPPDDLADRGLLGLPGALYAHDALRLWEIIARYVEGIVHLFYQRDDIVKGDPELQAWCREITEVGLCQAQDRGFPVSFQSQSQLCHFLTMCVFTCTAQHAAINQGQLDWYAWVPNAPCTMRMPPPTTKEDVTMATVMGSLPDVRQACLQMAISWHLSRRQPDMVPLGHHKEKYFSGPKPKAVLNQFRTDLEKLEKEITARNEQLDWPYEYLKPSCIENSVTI
#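 Hydroperoxide product was detected by ferrous iron/xylenol orange as the 573 to 405 nm absorbance ratio. Arachidonic acid at 40 uM (final) was turned over for 30 min at room temperature by 150 nM human 12hLO, pH 7.0 Hepes buffer, after 15 min compound preincubation.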
# HepG2 tox: qHTS for Inhibitors of TGF-b: Cytotox Counterscreen; Potency, µM (doses to about 46.1 µM), most hits filed as cytotoxic; HepG2 CAGA-GFP viability, ATP luminescence, 18 h; actives 0.76% (n = 410,000)
#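 HepG2 CAGA-GFP cells (1000/well, DMEM with 1% FBS) received compound, then TGF-beta at 500 pg/mL final, and were incubated 18 hours at 37 degrees C. Viability was read by CellTiter-Glo luminescence. Media-only wells were set as complete cell-killing and DMSO as no toxicity.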
# ATXN2 expr inh: Primary qHTS for Inhibitors of ATXN expression | Potency, µM (top dose mostly 57 µM), most hits filed as inhibitors | HEK-293 ATXN2-luciferase reporter, luminescence, 24 h | actives 0.72% (n = 360,000); further: nearly all actives have a fitted effect of over 55% in size
#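 ATXN2-luciferase reporter cells (luciferase flanked by upstream and downstream ATXN2 gene portions) were treated 24 h at 37 °C with compounds at up to 57 uM. SteadyGlo luminescence gave expression; GF-AFC fluorescence gave viability.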
# Hits are given with their value; 0 = inactive; ? = inconclusive; - = no result given. The call rests on the fitted dose curve; in most records, active means well fitted curve in the direction sought with a large enough effect; inconclusive means small, poorly fitted or top-dose-only effect, or another doubt; inactive means no such curve, though single readings can be large; an effect the other way counts as inactive or inconclusive.
SMILES,TGFb inhibitor,S2 tox,ALOX12 inh,HepG2 tox,ATXN2 expr inh
Cc1ccc(Nc2nc(CSc3nnnn3C3CC3)cs2)cc1,-,-,0,-,-
COc1ccc(CCN(Cc2ccccn2)C(=S)Nc2cccc(C)c2)cc1OC,0,?,0,5µM,0
CCOc1ccc(NC(=O)c2nc(SCc3ccccc3F)ncc2Cl)cc1,0,-,-,0,-
N#Cc1nc(COc2ccc(Br)cc2)oc1NCCCN1CCOCC1,-,-,0,-,-
CCCc1noc(-c2ccn3c(CNC(=O)c4ccccc4Cl)nnc3c2)n1,-,-,40µM,-,-
COc1ccc(N2CCN(C(=O)CNC(=O)Cc3ccc(Cl)cc3)CC2)cc1,0,0,32µM,0,0
O=C(CCNc1ccccc1)c1cccc([N+](=O)[O-])c1,0,0,0,0,0
COc1ccc2c(C)nc(Nc3nc(C)cc(=O)[nH]3)nc2c1,-,-,0,-,-
CCCc1nc2c(=O)n(C)c(=O)nc-2n(C)n1,1.12µM,-,0,1.12µM,4.23µM
CC(C)c1ccc(OCc2cccc(C(=O)N/N=C/c3cccnc3)c2)cc1,0,0,0,0,11µM
N#CC(C#N)=C1C=CC=CN1/C(=C\c1ccco1)C(=O)c1ccc(-c2ccccc2)cc1,7.1µM,?,?,11µM,?
CC(C)C(NC(=O)c1c(F)cccc1F)C(=O)NCc1cnn(-c2ccccc2)c1 (centres undefined),-,-,0,-,-
O=C(/C=C/c1ccc(OC2CSC2)cc1)c1ccccc1,?,?,0,6.3µM,?
O=C(Nc1ccc(F)cc1)c1n[nH]c(=O)c2ccccc12,-,-,0,-,-
COc1cccc(Oc2coc3cc(OCC#N)ccc3c2=O)c1,-,-,0,-,-
Cc1cccc(CNc2ncnc3ccc(-c4ccc5c(c4)OCCO5)cc23)c1,?,?,50µM,0,?
COc1ccc(C(=O)NCC(C)O)cc1 (centres undefined),-,-,0,-,-
Cc1cccc(C(=O)OCC(=O)c2cc(C)ccc2C)c1,-,-,0,-,-
COc1ccc(C)cc1-n1c(SCC(=O)Nc2ccc3c(c2)OCO3)nc2ccccc2c1=O,-,-,0,-,-
CCN(CC)S(=O)(=O)c1ccc(NS(=O)(=O)c2ccc3ccccc3c2)cc1,-,-,0,-,-
C=CCNC(=S)Nc1cc(Cl)ccc1Cl,-,-,0,-,-
COC(=O)CNC(c1ccccc1)c1cc(Br)ccc1NC(=O)CCN1CCOCC1 (centres undefined),18µM,?,40µM,22µM,-
CCNC(=S)NN=C1c2ccccc2-c2ccccc21,?,0,35µM,0,0
COc1cccc(Nc2nc(-c3sc(C)nc3C)cs2)c1,?,?,0,0,-
CCCN(CCC)Cc1cc(=O)oc2cc(OC)c(Cl)cc12,?,0,32µM,0,0
SMILES,TGFb inhibitor,S2 tox,ALOX12 inh,HepG2 tox,ATXN2 expr inh
O=C(N/C(=C/c1ccc([N+](=O)[O-])cc1)C(=O)N1CCCC1)c1ccccc1,0,0,0,0,0
CCN(CC)c1ccc2c(C)c(Cl)c(=O)oc2c1,0,-,0,0,0
COc1ccc(NC(=O)N(C)[C@H]2C[C@H]3c4[nH]c5ccc(-c6cccc(C)c6)cc5c4CCN3C[C@H]2[C@H](C)O)cc1,?,-,-,0,25.1µM
CCc1c(C)sc(NC(=O)c2cc(-c3ccc(OC)c(OC)c3)on2)c1C#N,0,0,0,0,0
CCOC(=O)NC(C(=O)NCCc1ccccc1)C(C)C (centres undefined),-,-,0,-,-
CC(C)Cc1cc(CN2CCCC(CO)(Cc3cccc(Cl)c3)C2)[nH]n1 (centres undefined),?,?,0,0,?
CC(/C=C1\SC(=O)N(CCCC(=O)O)C1=O)=C\c1ccccc1,?,0,0,0,1.26µM
CCCCOc1ccc(-c2cc(C(=O)NNC(=S)NCC)c3ccccc3n2)cc1,?,?,?,8.9µM,?
Cc1nc(Nc2nc(CCC(C)C)cc(=O)[nH]2)nc2ccccc12,-,-,0,-,-
CCS(=O)(=O)c1oc(-c2ccc(F)cc2)nc1S(=O)(=O)c1ccccc1,-,-,0,2.5µM,-
Cc1cc(Nc2cccc(Cl)c2)nc2ccc(NC(=O)c3cccc(N(C)C)c3)cc12,0,0,0,0,0
O=C(Nc1ccc(CCO)cc1)c1cc2ccccc2oc1=O,-,-,0,-,-
O=C(CCc1ncc(-c2c(F)cccc2F)o1)NC1CCN(Cc2ccccc2)C1 (centres undefined),-,-,0,-,-
O=C(CCl)c1ccc2[nH]c(=O)oc2c1,?,0,?,10µM,-
Cn1c(=O)c2c(nc(Oc3ccc4c(c3)OCO4)n2Cc2cccc(F)c2)n(C)c1=O,-,-,0,-,-
COc1cc2c(cc1OC)C(c1ccc(-c3ccccc3Cl)o1)=NCC2,?,-,40µM,0,35µM
Cc1ccc(C)c(-c2csc(NC(=O)CSc3nc4ccccc4o3)n2)c1,-,-,0,-,-
Cc1cc(C(=O)N/N=C/c2ccc([N+](=O)[O-])o2)c(C)o1,18µM,?,?,11µM,-
CCCn1nnc(NC(=O)COc2ccc(C(C)CC)cc2)n1 (centres undefined),-,-,0,-,-
CC(=C\c1ccccc1)/C=C1/SC(=S)N(C(C(=O)O)C(C)C)C1=O (centres undefined),0,0,44.7µM,0,0
COc1ccc(C(=O)NCCn2cc(SCC(=O)Nc3cccc(C)c3)c3ccccc32)cc1,?,?,0,0,?
Cc1cc(C(=O)N(C)Cc2c(F)cccc2Cl)c2ccccc2n1,0,0,0,0,0
O=C(OCn1ncc(Br)c(Br)c1=O)c1ccccc1Cl,12.6µM,10µM,-,17.8µM,7.94µM
CC(C)c1nn2c(=O)cc(CSCC(=O)Nc3cccc4ccccc34)nc2s1,-,-,0,-,-
CC(C)CCNC(=O)NC(=O)CCl,-,-,28.2µM,-,-
CCC(C)NC(=O)c1ccccc1NC(=O)c1ccc(CSc2ccccc2)cc1 (centres undefined),?,0,0,15.8µM,0
O=S(=O)(Nc1ccc2cn[nH]c2c1)c1ccc(Cl)c(Cl)c1,-,-,0,-,-
CN1CCOC(CNCc2ccc3ccccc3c2)C1 (centres undefined),-,-,0,-,-
CC1CCN(C(=O)CSc2c3c(nc4ccc(Cl)cc24)CCCC3)CC1,15.8µM,-,?,0,-
S=C(NCCSc1ccc(Cl)cc1)NC1CCCC1,-,-,28µM,-,-

# High-throughput results (PubChem)
